# Inconclusive results are not listed. Where a call stands in place of a potency, no number is given. Active and inactive are the calls of the source. The call rests on the fitted dose curve; in most records, active means well fitted inhibition curve with a large enough effect; inconclusive means small, poorly fitted or top-dose-only effect; inactive means no such curve, though single readings can be large or run the other way.
# Test system: Zika virus NS2B-NS3 protease (linked construct)
# Test: Primary screen NINDS Rhodamine qHTS for Zika virus inhibitors (AID 1347160); further: nearly all actives have a fitted effect of over 55% in size
# Conditions: purified NS2B-NS3 protease, Rhodamine110 substrate fluorescence; series mostly up to 57.1 µM
# Summary of the method: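 In 10 mM Tris-HCl pH 8.0 containing 0.01% Tween 20, linked NS2B-NS3 protease (25 nM final) is exposed to test compounds for 15 min. Cleavage of 1.5 microM Rhodamine110 substrate is tracked by fluorescence over 15 min.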
# Potency means the concentration at half of the fitted maximal effect.
row,SMILES,Potency
1,CN(C)CCc1c[nH]c2ccc(CN3CCN(C)S3(=O)=O)cc12,inactive
2,CCCN1CCO[C@H]2c3cc(O)ccc3OC[C@@H]21,inactive
3,C[C@]12CC[C@@H](O)C[C@H]1CC[C@@H]1[C@@H]2CC[C@]2(C)C(=O)CC[C@@H]12,inactive
4,COC(=O)C1(C)CCC(O)C2(C)c3c(O)cc(C(C)C)cc3C(O)C(OC(C)=O)C12 (stereo not drawn),inactive
5,N#C[C@@H](O[C@@H]1O[C@H](CO[C@@H]2O[C@H](CO)[C@@H](O)[C@H](O)[C@H]2O)[C@@H](O)[C@H](O)[C@H]1O)c1ccccc1,inactive
6,COc1c(C(C)C)cc2c(c1O)[C@@]1(C(=O)O)CCCC(C)(C)C1CC2 (stereo partly drawn),inactive
7,CCN1CC2(COC)C3[C@@H](OC)C4C1C3(C1C[C@]3(O)[C@H](OC(=O)c5ccccc5)C1[C@]4(OC(C)=O)[C@@H](O)[C@@H]3OC)[C@H](OC)C[C@H]2O (stereo partly drawn),inactive
8,CC(C)(C)c1cc(C(C)(C)C)c2c(c1)C(O)(C(F)(F)F)C(=O)O2 (stereo not drawn),12.6 µM (active)
9,O=C(N1CCOCC1)N1CCN(c2ccc(Cl)cc2)CC1,inactive

# Test system: not listed separately
# Test: Confirmatory screen NINDS Rhodamine qHTS for Zika virus inhibitors (AID 1347161); further: nearly all actives have a fitted effect of over 60% in size
# Conditions: purified enzyme assay, Rhodamine110 substrate fluorescence, 15 min; series mostly up to 38.1 µM
# Summary of the method: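 Purified linked NS2B-NS3 protease (NS2B hydrophilic domain joined to NS3 protease by flexible linker), 25 nM in 10 mM Tris-HCl pH 8.0, 0.01% Tween 20. Compounds titrated, 15 min preincubation at room temperature; 1.5 microM Rhodamine110 substrate, FITC fluorescence change over 15 min.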
row,SMILES,Potency
1,CCCCCOc1cc2c(cc1-c1cc(/C=C/C(=O)O)ccc1O)C(C)(C)CCC2(C)C,2.21 µM (active)
2,COC(=O)C1(C)CCC(O)C2(C)c3cc(O)c(C(C)C)cc3C(O)C(OC(C)=O)C12 (stereo not drawn),27.1 µM (active)
3,COc1c(C(C)C)cc2c(c1O)[C@@]1(C(=O)O)CCCC(C)(C)C1CC2 (stereo partly drawn),9.67 µM (active)
4,CCN1CC2(COC)C3[C@@H](OC)C4C1C3(C1C[C@]3(O)[C@H](OC(=O)c5ccccc5)C1[C@]4(OC(C)=O)[C@@H](O)[C@@H]3OC)[C@H](OC)C[C@H]2O (stereo partly drawn),inactive
